Measured values from PubChem BioAssay AID493216 (National Center for Advancing Translational Sciences (NCATS), 2011).
Calls of active or inactive are those of the source. Calls come from the whole dose curve.

The compounds below were run against Polyunsaturated fatty acid lipoxygenase ALOX12 (Homo sapiens) (UniProt P18054) (assay: Inhibitors of 12-hLO (12-human lipoxygenase): Cuvette-Based Hit Assay for Validation of Followup Compounds). Settings: purified 12-hLO, cuvette absorbance 234 nm.
Experimental: The enzyme activity of 12-hLO was determined by a direct measurement of product formation by monitoring the absorbance at 234 nm in a 2 mL cuvette. IC50 values of inhibitors were obtained by measuring the enzymatic rate at a variety of concentrations (Carroll et al, Segraves et al). This assay was used to validate actives or inconclusive putative inhibitors identified in the primary screen (see related BioAssay AIDs). Assay Provider: Holman, T.R., University of California, Santa Cruz Screening Center PI: Austin, Christopher P. Screening Center: NIH Chemical Genomics Center
For control experiments, 2 mL of substrate buffer (10 uM arachidonic acid / 25 mM HEPES / 0.01% (v/v) Triton X-100, pH 8.0) was aliquoted in a cuvette with a magnetic stir bar. After equilibrium was ensured, an aliquot of inhibitor solvent was added (DMSO), and equilibrium was once again assured. The reaction was started by adding enzyme to the cuvette and the reaction was followed until completed. The inhibition experiments were performed as above, except the actual inhibitory compound was added instead of vehicle. To achieve an IC50, typically 5 concentrations of the inhibitor were studied. If the inhibitor concentration was constant, then five different reaction volumes were used. Step \ Parameter \ Value \ Description 1; UV-Vis; 234 nm; Equilibration 2; Reagent; 2 mL; Substrate buffer 3; UV-Vis; 234 nm; Equilibration 4; Reagent; varies; Compound 5; UV-Vis; 234 nm; Equilibration 6; Reagent; 50-200 nM; Enzyme 12-hLO 7; UV-Vis; 234 nm; Enzymatic reaction Step \ Notes 1; Blank cuvette to air. 2; 10 uM AA, 25 mM HEPES, 0.01% Triton X-100, pH 8. 3; No change in absorbance ensured. 4; Compound vehicle or compound in various concentrations depending on potency. 5; No change in absorbance ensured. 6; Enzyme concentration to achieve reaction rate between 0.02 and 0.04 AU/s. 7; Enzymatic reaction visualized until completion.

Sequence of Polyunsaturated fatty acid lipoxygenase ALOX12 (Homo sapiens) (P18054 whole entry, looked up): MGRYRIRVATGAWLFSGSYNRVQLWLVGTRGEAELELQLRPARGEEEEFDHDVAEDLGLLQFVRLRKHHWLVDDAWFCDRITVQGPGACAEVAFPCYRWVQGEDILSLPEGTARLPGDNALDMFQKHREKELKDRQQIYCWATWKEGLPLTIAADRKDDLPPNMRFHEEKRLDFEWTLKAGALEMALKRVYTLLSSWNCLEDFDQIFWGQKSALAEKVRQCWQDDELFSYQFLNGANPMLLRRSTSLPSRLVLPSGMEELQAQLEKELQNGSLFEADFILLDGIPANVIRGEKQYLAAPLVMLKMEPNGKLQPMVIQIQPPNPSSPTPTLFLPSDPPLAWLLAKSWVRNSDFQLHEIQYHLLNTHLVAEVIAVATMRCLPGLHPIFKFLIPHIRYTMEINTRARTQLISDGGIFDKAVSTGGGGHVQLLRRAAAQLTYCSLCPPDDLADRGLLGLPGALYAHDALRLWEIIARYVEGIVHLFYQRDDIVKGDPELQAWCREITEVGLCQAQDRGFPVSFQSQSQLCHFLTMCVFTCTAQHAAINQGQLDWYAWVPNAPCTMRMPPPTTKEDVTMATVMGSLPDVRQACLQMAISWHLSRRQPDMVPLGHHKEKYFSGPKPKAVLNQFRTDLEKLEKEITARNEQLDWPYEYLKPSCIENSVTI

Potency, active:
CCCOC(=O)c1ccc(Oc2c(-c3ccc(O)cc3O)n[nH]c2C)cc1 16.7 µM
COc1ccc(/C=C/c2nc(-c3ccccc3O)n[nH]2)cc1 18.9 µM
O=C(Nc1nnc(C2=COCCO2)o1)c1ccc(Cl)cc1 7.14 µM
CCc1ccc(S(=O)(=O)/N=C2/C=C(Sc3ncn[nH]3)C(=O)c3ccccc32)cc1 23.2 µM
CCOC(=O)Cc1cc(=O)n(-c2nc3ccccc3s2)[nH]1 22.4 µM
Oc1ccc(C2=Nn3c(nnc3-c3ccco3)SC2)cc1O 33.3 µM
Cc1ccc(C(=O)Nc2nnc(-c3ccco3)o2)cc1 6.52 µM
COc1ccc(C(Nc2ccccn2)c2c(NC(=O)c3ccco3)sc(C)c2C)cc1 (stereo unspecified) 23.2 µM
Cc1nc(N)sc1-c1csc(N(C)c2ccc(O)cc2)n1 15.6 µM
Cc1cc(C)c2cc(CN(Cc3nnnn3C3CCCCC3)CC3CCCO3)c(=O)[nH]c2c1 (stereo unspecified) 26.9 µM
COc1ccc(-c2n[nH]c(C(F)(F)F)c2-c2cc3ccccc3o2)c(O)c1 21 µM
